Results filed as inconclusive are left out. Entries that show only a call come without a potency. Calls of active or inactive are those of the source. Unless noted, the call rests on the fitted dose curve; in most records, active means well fitted curve in the direction sought with a large enough effect; inconclusive means small, poorly fitted or top-dose-only effect, or another doubt; inactive means no such curve, though single readings can be large; an effect the other way counts as inactive or inconclusive.
Experiments:
[1] = qHTS of pediatric cancer cell lines to identify multiple opportunities for drug repurposing: Primary screen for SK-N-SH cells (AID 1347098); conditions: SK-N-SH viability, CellTiter-Glo luminescence, 48 h; further: potency means the concentration at half of the fitted maximal effect; nearly all actives have a fitted effect of over 65% in size
Outline: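 Cells (500-1,000/well) rested 5 h, then received compounds for 48 h; metabolically active cells were measured by CellTiter-Glo luminescence. Final concentrations spanned up to 46 µM (MIPE, 11-point) or 0.59 nM-46 µM (NPC, 8-point) in primary screens, 11-point in follow-ups.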

[2] = qHTS of pediatric cancer cell lines to identify multiple opportunities for drug repurposing: Primary screen for Rh18 cells (AID 1347102); conditions: Rh18 rhabdomyosarcoma viability, CellTiter-Glo luminescence, 48 h; further: potency means the concentration at half of the fitted maximal effect; nearly all actives have a fitted effect of over 65% in size
Outline: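 Cells (500-1,000/well) in growth media were settled 5 h at 37 degrees C, then given compounds for 48 h. Viability was read as CellTiter-Glo luminescence. Primary runs used MIPE at 11 points (0.78 nM-46 µM) and NPC at 8 points (0.59 nM-46 µM); follow-ups used 11 points.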

[3] = qHTS of pediatric cancer cell lines to identify multiple opportunities for drug repurposing: Primary screen for MG 63 (6-TG R) cells (AID 1347105); conditions: MG 63 (6-TG R) viability, CellTiter-Glo, 48 h; further: potency means the concentration at half of the fitted maximal effect; nearly all actives have a fitted effect of over 50% in size
Outline: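 Readout: CellTiter-Glo luminescence, 48 h treatment. Controls DMSO (neutral) and bortezomib 2.3 µM final (positive). Potency and efficacy taken from primary-screen concentration-response curves.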

[4] = test system: Zika virus NS2B-NS3 protease (linked construct); test: Confirmatory screen NINDS AMC qHTS for Zika virus inhibitors (AID 1347152); conditions: Purified linked NS2B-NS3, AMC substrate fluorescence; series mostly up to 110 µM; further: potency means the concentration at half of the fitted maximal effect; nearly all actives have a fitted effect of over 70% in size
Outline: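 Linked NS2B-NS3 1 nM, Tris pH 8.0/0.01% Tween 20; cpd 15 min RT dark; + Nle-KRR-AMC 10 µM (Km 18.3 µM); read 0 and 15 min, 340/450 nm; %inh vs controls, 4-param Hill.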

[5] = ZIKV-mCherry secondary qHTS for Zika virus inhibitors (AID 1347158); conditions: Vero cells, ZIKV-mCherry infection imaging, 48-72 h; series mostly up to 49.2 µM; further: potency means the concentration at half of the fitted maximal effect
Outline: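 Vero cells (5,000/well) were given compound, then infected with ZIKV-mCherry at MOI 1 for 48–72 h at 37 °C. After PFA fixation and Hoechst staining, imaging gave percent mCherry-positive cells. The positivity threshold was RFU above 450, 3 SD over negative controls.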

[6] = target: Calcium and integrin-binding protein 1 (Homo sapiens) (UniProt Q99828); test: Confirmatory qHTS for Identification of Calcium Integrin Binding Protein 1 (CIB1) Competitor (AID 1508617); conditions: CIB1 binding competition assay, biochemical qHTS; series mostly up to 114 µM; further: nearly all actives have a fitted effect of over 65% in size
Sequence of Calcium and integrin-binding protein 1 (Homo sapiens) (Q99828 whole entry, looked up): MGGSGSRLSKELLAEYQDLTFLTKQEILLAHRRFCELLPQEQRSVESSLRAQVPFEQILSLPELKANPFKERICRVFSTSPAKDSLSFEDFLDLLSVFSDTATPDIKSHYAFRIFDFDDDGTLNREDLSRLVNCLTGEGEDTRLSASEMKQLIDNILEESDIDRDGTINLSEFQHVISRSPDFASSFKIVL
Outline: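 Binding competition between test compounds and fluorescent alphaIIb peptide for 1 uM CIB1-GST is monitored by FP at 480/540 nm. Final compound range is up to 114 uM; unlabeled peptide serves as reference competitor.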

[7] = target: Cytochrome P450 3A4 (Homo sapiens) (UniProt P08684); test: Cytochrome P450 family 3 subfamily A member 4 (CYP3A4) small molecule antagonists: luciferase qHTS assay (AID 1645841; active means well fitted curve in the direction sought with a large enough effect in the repeat runs; an effect the other way counts as inactive or inconclusive; further: nearly all actives have a fitted effect of over 45% in size); conditions: P450-Glo CYP3A4 enzyme assay, luciferin luminescence; series mostly up to 57.4 µM
Sequence of Cytochrome P450 3A4 (Homo sapiens) (P08684 whole entry, looked up): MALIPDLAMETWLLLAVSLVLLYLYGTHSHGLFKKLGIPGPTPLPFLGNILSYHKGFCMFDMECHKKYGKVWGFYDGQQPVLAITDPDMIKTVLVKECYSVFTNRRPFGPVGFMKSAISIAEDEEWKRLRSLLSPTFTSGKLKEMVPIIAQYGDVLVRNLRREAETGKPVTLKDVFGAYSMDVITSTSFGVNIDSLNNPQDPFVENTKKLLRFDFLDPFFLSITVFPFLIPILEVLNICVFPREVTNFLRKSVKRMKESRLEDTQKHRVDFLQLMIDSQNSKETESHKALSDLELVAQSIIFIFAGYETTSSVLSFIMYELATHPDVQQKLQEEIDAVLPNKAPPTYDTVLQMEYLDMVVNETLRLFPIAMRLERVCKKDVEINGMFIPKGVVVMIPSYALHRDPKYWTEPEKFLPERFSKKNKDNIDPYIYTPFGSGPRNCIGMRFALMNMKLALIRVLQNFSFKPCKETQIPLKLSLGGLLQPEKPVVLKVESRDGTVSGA
Outline: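 P450-Glo CYP3A4 enzyme with proluciferin substrate was preincubated with DMSO-dissolved compounds for 10 min at room temperature. NADPH regeneration solution started a 1 h reaction. Detection reagent stopped it, and luminescence was read after 20 min.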

MCC-13 = test: qHTS assay to identify novel small-molecules to repurpose for Merkel cell carcinoma treatment (AID 1296009); conditions: MCC and control cell lines, CellTiter-Glo viability, 72 h; series mostly up to 46 µM; further: nearly all actives have a fitted effect of over 60% in size
Outline: (§1)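 qHTS format: cells treated with library compounds in DMSO across 8 (NPC) or 11 (MIPE) concentrations. Readout after 72 hr at 37 degree celsius was CellTiter-Glo luminescence.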

MCC-26 = test: as above; conditions: MCC and control cell lines, CellTiter-Glo viability, 72 h; series mostly up to 46 µM
Outline: as §1

[8] = S16 Schwann cell viability assay (CellTiter-Glo assay) (AID 624031); conditions: S16 rat Schwann cells viability, 24 h; series mostly up to 57.5 µM;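 further: native untransfected S16 rat Schwann cells; cellular ATP luminescence as a viability measure; nearly all actives have a fitted effect of over 70% in size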
Outline: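 Parental S16 cells, 24 h compound, 37 °C. ATP-luminescence viability; DMSO = 0% activity, empty wells as reference; curves classified by fit quality and efficacy.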

[9] = S16 Schwann cell PMP22 intronic element firefly luciferase assay (AID 624032); conditions: S16 rat Schwann cells, PMP22 element FLuc, 24 h; series mostly up to 57.5 µM; further: nearly all actives have a fitted effect of over 30% in size
Outline: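 Rat S16 Schwann cells stably carrying a PMP22 intronic element-driven Fluc reporter were seeded overnight, then exposed to compounds for 24 h at 37 °C. Luminescence was normalized to PTC124 (positive control) and DMSO (0% activity).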

AA1029 = test: qHTS profiling for inhibitors of Plasmodium falciparum proliferation (AID 504749); further: nearly all actives have a fitted effect of over 60% in size; further: potency means the concentration at half of the fitted maximal effect; conditions: P. falciparum in erythrocytes, SYBR Green DNA, 72 h; series mostly up to 28.7 µM
Outline: (§2)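 Parasite proliferation within erythrocytes, 72 h exposure. Endpoint: SYBR Green I fluorescence after overnight lysis at room temperature. Controls: 0.29 uM artemisinin, DMSO.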

CP211 = test: as above; conditions: P. falciparum in erythrocytes, SYBR Green DNA, 72 h; series mostly up to 28.7 µM
Outline: as §2

CP217 = test: as above; conditions: P. falciparum in erythrocytes, SYBR Green DNA, 72 h; series mostly up to 28.7 µM
Outline: as §2

CP297 = test: as above; conditions: P. falciparum in erythrocytes, SYBR Green DNA, 72 h; series mostly up to 28.7 µM
Outline: as §2

CP315 = test: as above; conditions: P. falciparum in erythrocytes, SYBR Green DNA, 72 h; series mostly up to 28.7 µM
Outline: as §2

FAB9 = test: as above; conditions: P. falciparum in erythrocytes, SYBR Green DNA, 72 h; series mostly up to 28.7 µM
Outline: as §2

ICS = test: as above; conditions: P. falciparum in erythrocytes, SYBR Green DNA, 72 h; series mostly up to 28.7 µM
Outline: as §2

JCK = test: as above; conditions: P. falciparum in erythrocytes, SYBR Green DNA, 72 h; series mostly up to 28.7 µM
Outline: as §2

PC15 = test: as above; conditions: P. falciparum in erythrocytes, SYBR Green DNA, 72 h; series mostly up to 28.7 µM
Outline: as §2

CCN(CC)c1ccc(C(=C2C=CC(=[N+](CC)CC)C=C2)c2cc(S(=O)(=O)O)ccc2S(=O)(=O)[O-])cc1
Potency [1]: 3.86 µM (active) | Potency [2]: 11.9 µM (active) | Potency [3]: 16.8 µM (active)

O=C(NCc1ccc(Oc2ccccc2)cc1)c1nc(-c2cc(Br)c(O)c(Br)c2)no1
Potency [4]: 13.9 µM (active) | Potency [5]: 7.08 µM (active)

Cn1cnc(-c2nccc3c(=O)[nH]c(OCCCC(F)(F)F)nc23)c1
outcome [6]: inactive

Cc1ccc(C(=O)N2CCN(c3ccc([N+](=O)[O-])cc3)CC2)cc1Cl
outcome [7]: inactive

CS(=O)(=O)c1ccc(-c2cn3ccccc3n2)cc1
outcome (MCC-13): inactive | outcome (MCC-26): inactive

CCCCC(=O)N(Cc1ccc(-c2ccccc2-c2nn[nH]n2)cc1)C(C(=O)O)C(C)C (stereo unspecified)
outcome [8]: inactive | Potency [9]: inactive | Potency (AA1029): inactive | Potency (CP211): inactive | Potency (CP217): inactive | Potency (CP297): inactive | Potency (CP315): inactive | Potency (FAB9): inactive | Potency (ICS): 7.94 µM (active) | Potency (JCK): inactive | Potency (PC15): inactive

O=C(CC1NCCC[C@H]1O)Cn1cnc2cc(Br)c(Cl)cc2c1=O (stereo partly specified)
outcome [8]: inactive | Potency [9]: inactive | Potency (AA1029): 1 µM (active) | Potency (CP211): 3.38 µM (active) | Potency (CP217): 3.16 µM (active) | Potency (CP297): 3.38 µM (active) | Potency (CP315): 3.01 µM (active) | Potency (FAB9): 1 µM (active) | Potency (ICS): 1.12 µM (active) | Potency (JCK): 2.82 µM (active) | Potency (PC15): 0.891 µM (active)

From PubChem BioAssay (NCATS)
